Most compounds without a hit are left out; they make up all but 1.9% or so of the library.
PriA SSB inh: blocks PriA binding to SSB C-terminal tail | AlphaScreen SSBct-PriA binding, biotinylated peptide | inhibition, % at 33 µM | actives 0.6% (n = 430,000) | AID 1272365; in the data active = inhibition mostly above about 37%, no sharp cut-off; inactive = mostly below about 20%;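 also: plate controls were negative control peptide for no effect and reference peptide for full effect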
PfHsp40 yeast: restores yeast growth despite PfHsp40 toxicity; S. cerevisiae expressing PfHsp40, growth rescue, ATP luminescence; growth rescue, % at 12.5 µM; actives 0.68% (n = 340,000); in the data active = growth rescue above about 28%, passing the limit was not always enough;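 also: yeast W303a lacking pdr1 and pdr3 grown in galactose medium; growth measured after three days at 30 °C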
BJeLR lethal: BJeLR cell viability loss | BJeLR (HRASV12) viability, CellTiter-Glo ATP luminescence, 48 h | inhibition, % (test concentration not listed) | actives 0.17% (n = 300,000); in the data active = inhibition above about 50%
PrPC TRFRET: reduces human prion protein on the cell surface | actives 0.43% (n = 370,000) | P04156 | inhibition, % at 13.8 µM | cell surface PrPC, TR-FRET read-out | AID 720596; in the data active = inhibition above about 24%; also: 0% = median of the test wells and 100% = reference compound wells
RecA splice inh: Mtb RecA intein splicing inhibition. P9WHJ3. cell-free RecA intein splicing, fluorescence. inhibition, % (no concentration beside the values). actives 0.75% (n = 290,000). AID 2221; in the data active = inhibition above about 30%;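 also: 0% = vehicle wells and 100% = reference inhibitor control wells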
Target sequence (P9WHJ3 whole entry, looked up, canonical isoform): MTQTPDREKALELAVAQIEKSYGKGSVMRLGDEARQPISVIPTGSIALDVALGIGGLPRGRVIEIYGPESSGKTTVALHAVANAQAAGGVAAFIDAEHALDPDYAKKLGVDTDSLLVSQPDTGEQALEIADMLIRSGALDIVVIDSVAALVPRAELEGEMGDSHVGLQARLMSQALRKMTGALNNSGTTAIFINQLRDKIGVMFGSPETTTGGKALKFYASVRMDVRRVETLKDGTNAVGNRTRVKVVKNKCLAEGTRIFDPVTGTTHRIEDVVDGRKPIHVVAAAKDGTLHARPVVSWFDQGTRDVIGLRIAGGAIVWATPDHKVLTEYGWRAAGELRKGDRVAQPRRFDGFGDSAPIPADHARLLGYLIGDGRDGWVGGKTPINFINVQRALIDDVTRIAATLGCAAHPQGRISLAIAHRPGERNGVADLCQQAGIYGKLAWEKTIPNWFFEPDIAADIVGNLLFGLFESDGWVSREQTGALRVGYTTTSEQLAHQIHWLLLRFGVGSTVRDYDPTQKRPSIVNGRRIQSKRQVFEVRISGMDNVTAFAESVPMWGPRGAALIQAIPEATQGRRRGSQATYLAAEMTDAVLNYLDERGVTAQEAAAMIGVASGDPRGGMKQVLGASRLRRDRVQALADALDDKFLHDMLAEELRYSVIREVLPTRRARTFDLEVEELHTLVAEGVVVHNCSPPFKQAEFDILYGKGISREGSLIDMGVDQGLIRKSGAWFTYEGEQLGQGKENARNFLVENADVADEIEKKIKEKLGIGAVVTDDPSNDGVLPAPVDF
PrP 5UTR inh: inhibition of PrP 5' UTR reporter expression | cell-based PrP 5' UTR mRNA reporter, plate reader | inhibition, % (test concentration not listed) | actives 0.35% (n = 340,000); in the data active = inhibition above about 52%; also: 0 = median of the neutral control wells
* marks the source's active call; other numbers are inactive results; ? = inconclusive; / = no result given.

SMILES | PriA SSB inh | PfHsp40 yeast | BJeLR lethal | PrPC TRFRET | RecA splice inh | PrP 5UTR inh
COCc1[nH]nc2c1C(c1ccccc1F)C(C#N)=C(N)O2 (stereo not drawn) | -13 | -1 | -21 | -5 | 35* | -1
Nc1nc(Nc2cccc3ccccc23)nc(C2CCCC2=O)n1 (stereo not drawn) | / | / | -5 | 0 | 1 | /
CCOc1ccc(C(C)=O)cc1COC(=O)c1ccccc1C(=O)N(C)Cc1ccccc1 | -15 | 96* | / | -4 | / | -6
O=C(Nc1nnc(-c2cccnc2)o1)c1cccc(C(F)(F)F)c1 | -9 | / | / | / | / | /
O=C(COC(=O)c1ccc([N+](=O)[O-])o1)NCCCc1ccccc1 | -4 | 45* | / | -29 | / | -3
Cc1ccc(-n2nc(C(=O)NN)c(C)c(C#N)c2=O)cc1Cl | -6 | 0 | 7 | -35 | 11 | -5
O=C(NCC1(O)CCOCC1)C1(c2cccs2)CCCC1 | 1 | / | / | / | / | /
COc1cnc(-c2ccccn2)nc1Oc1cc(Cl)cc(Cl)c1 | 63* | / | / | / | / | /
O=C(COC(=O)c1ccc([N+](=O)[O-])o1)NC1CCCCC1 | 1 | 213* | / | -18 | / | -16
CC(C)S(=O)(=O)c1ccc(CC(=O)NC[C@H](O)c2ccoc2)cc1 | 5 | / | / | / | / | /
Cc1cc(C(F)(F)F)nc(CCNC(=O)c2cc(C)on2)n1 | -10 | / | / | / | / | /
CCc1ccc(S(=O)(=O)N=C2C=C(Nc3ccc(O)cc3)C(=O)c3ccccc32)cc1 | 95* | / | / | / | / | /
Cc1cc(Br)c2c(c1)/C(=C/C(=O)c1cccs1)C(=O)N2 | -22 | / | 3 | 3 | 78* | -24
COc1ccc(CN2C(=O)C(Cc3ccccc3)Nc3ncnc(N4CCOCC4)c32)cc1 (stereo not drawn) | 2 | 45* | -9 | 6 | 0 | -28
O=C(NC1CCN(c2cc3c(nn2)CCCC3)CC1)c1cccc(Cl)c1 | 1 | / | / | / | / | /
CCOc1ccc(CC(=O)Nc2nc(-c3cccnc3)cs2)cc1 | -3 | / | / | / | / | /
O=C(CCl)Nc1nnc(C23CC4CC(CC(C4)C2)C3)s1 | -2 | / | / | / | / | /
COc1ccc(S(=O)(=O)Nc2cccc(-c3nc4cccnc4s3)c2C)cc1OC | -6 | / | / | / | / | /
CCOc1ccc(N/N=C(/C#N)C(N)=O)cc1 | / | 363* | -6 | -18 | 0 | -36
CN1C(=O)C(C)(C)COc2ccc(NC(=O)c3cc4ccccc4oc3=O)cc21 | 9 | / | / | / | / | /
O=C1COc2ccccc2N1Cc1ccccc1Cl | -29 | 50* | 6 | 4 | 3 | -15
O=C(NCCc1c[nH]c2ccccc12)Nc1ccccc1 | 5 | 0 | -6 | 5 | 0 | -5
S=C1NC[C@H](CC2CCCCC2)N1CC1CCCCC1 | -2 | 98* | -5 | 3 | 10 | -20
CC(C)Cn1c(=O)n(C)c(=O)c2[nH]cnc21 | 6 | 37* | -2 | 1 | 2 | -25
N#Cc1c(Cl)cccc1N1CCSCC1 | / | / | / | -5 | / | /
SMILES | PriA SSB inh | PfHsp40 yeast | BJeLR lethal | PrPC TRFRET | RecA splice inh | PrP 5UTR inh
O=C1c2ccccc2C2=Nc3ccccc3SC(c3ccc(Cl)cc3)C12 (stereo not drawn) | 53* | 0 | -2 | -6 | 13 | -24
O=C(Nc1ccc(Cl)cc1C(=O)Nc1ccc(Br)cn1)c1ccco1 | -2 | 270* | -8 | 7 | -3 | -40
Cc1ccc(NC(=O)Nn2cnnc2)cc1 | -17 | 0 | -1 | 5 | -1 | -15
Nc1nonc1C(=O)NN=Cc1cc(Br)ccc1O | 10 | / | / | / | / | /
O=C(Nc1ccccc1)Nc1nc(C(=O)O)cs1 | 63* | / | / | / | / | /
CC(Oc1ccc(Cl)cc1Cl)C(=O)Nc1ncccn1 (stereo not drawn) | -2 | 0 | 0 | 0 | 3 | -26
COc1cc(C2c3cc4c(cc3C(O)C3COCC23)OCO4)cc(OC)c1OC (stereo not drawn) | -8 | 0 | / | -3 | / | 1
CO[C@@](C)(CNC(=O)c1ccccc1C(F)(F)F)c1cccc(Cl)c1 | -12 | / | / | / | / | /
CCOC(=O)c1cc(OC(=O)c2ccccc2)n(-c2ccccc2)n1 | -12 | 112* | -3 | 0 | -2 | -10
O=c1c2ccccc2nc(/C=C/c2ccc([N+](=O)[O-])o2)n1CCCO | -13 | 0 | 52* | 24 | 2 | 1
CC(CSc1n[nH]c(=S)s1)c1ccccc1 (stereo not drawn) | 7 | ? | / | -1 | / | -15
O=c1c(Br)ccc(Br)cc1Br | 3 | 77* | / | 88* | / | -18
CC(=O)N1CCCc2cc(S(=O)(=O)N3CCCC(C(=O)N4CCN(c5ccccc5)CC4)C3)ccc21 (stereo not drawn) | 7 | -1 | 11 | 17 | 0 | -20
Cc1csc(NC(=O)C2CCN(c3ccc(-c4cccs4)nn3)CC2)n1 | 11 | / | / | / | / | /
CN(C)S(=O)(=O)c1cccc(NC(=S)NN=Cc2ccc(O)c(O)c2O)c1 | 102* | / | / | / | / | /
O=C(CSc1ncnc2c1nnn2Cc1ccc(Cl)cc1)NCc1ccccc1Cl | -16 | / | / | / | / | /
Cc1ccc(-n2c(C)nc3ccc(NC(=O)C4CC4)cc3c2=O)cc1 | 4 | / | / | / | / | /
O=C(Nc1ccccc1-c1cn2ccsc2n1)c1ccc(Cn2ccnc2)cc1 | 39* | / | / | / | / | /
COCC(=O)N1CCCc2ccc(NC(=O)Cc3ccsc3)cc21 | 35* | / | / | / | / | /
Cc1ccc2ccc3cccnc3c2n1 | 50* | ? | -21 | -4 | -1 | -22
CCN(CC)CCn1c2ccccc2c(=O)c2c(O)ccc(O)c21 | 54* | 2 | / | -31 | / | -13
NC(=NOC(=O)COc1ccccc1Cl)c1ccc(Cl)cc1 | -33 | / | / | / | / | /
CCOC(=O)C1CCN(C(=O)Cn2cnc(-c3ccc(C)cc3)cc2=O)CC1 | -6 | / | / | / | / | /
CC(=O)c1cccc(NC(=O)C(OC(=O)c2cccc(S(=O)(=O)N(C)c3ccccc3)c2)c2ccccc2)c1 (stereo not drawn) | -16 | 1 | -4 | 7 | 2 | -6
Cc1ccccc1C1=C/C(=C(\SS/C(C(=O)c2ccc(OCC(=O)O)c(Cl)c2Cl)=C2\C=C(c3ccccc3C)SS2)C(=O)c2ccc(OCC(=O)O)c(Cl)c2Cl)SS1 | 62* | -1 | / | 7 | / | -2
SMILES | PriA SSB inh | PfHsp40 yeast | BJeLR lethal | PrPC TRFRET | RecA splice inh | PrP 5UTR inh
N=C1/C(=C\c2ccc(OC(=O)c3ccc(F)cc3)cc2)C(=O)N=C2SC(N3CCOCC3)=NN12 | -4 | 0 | 5 | -5 | 39* | -23
CCOc1ccc(OCc2cccc(C(=O)NN=Cc3cccnc3)c2)cc1 | 8 | / | / | / | / | /
Cc1ccc(C(=O)Nc2nnc(Cc3cccs3)o2)cc1C | 27 | / | / | / | / | /
O=S(=O)(Cc1ccccc1)Nc1cnc(N2CCCC2)nc1 | 3 | / | / | / | / | /
CCN(c1ccccc1)S(=O)(=O)c1c(N)n(C)c(=O)n(C)c1=O | -24 | / | / | / | / | /
CN(C)c1ccc(-c2nc3ccccc3n2CCOc2ccccc2)cc1 | 29* | / | / | / | / | /
O=C(c1cc(=O)[nH]c2ccccc12)N1CCC(Oc2cccnn2)C1 (stereo not drawn) | 1 | / | / | / | / | /
N=c1c2c(-c3ccccc3)c(-c3ccccc3)n(Cc3ccco3)c2ncn1CCCN1CCOCC1 | 5 | 0 | -3 | -21 | 7 | 2

Source: PubChem BioAssay (several laboratories)
